# Test results: PubChem BioAssay (NCATS)
# Inconclusive results are not listed. A call without a number means that no potency is given here. Active and inactive are the calls of the source. The call rests on the fitted dose curve; in most records, active means well fitted inhibition curve with a large enough effect; inconclusive means small, poorly fitted or top-dose-only effect; inactive means flat fitted curve, though single readings scatter.
# Biological target: Ubiquitin carboxyl-terminal hydrolase 1 (Homo sapiens) (UniProt O94782)
# Sequence (O94782 whole entry, looked up): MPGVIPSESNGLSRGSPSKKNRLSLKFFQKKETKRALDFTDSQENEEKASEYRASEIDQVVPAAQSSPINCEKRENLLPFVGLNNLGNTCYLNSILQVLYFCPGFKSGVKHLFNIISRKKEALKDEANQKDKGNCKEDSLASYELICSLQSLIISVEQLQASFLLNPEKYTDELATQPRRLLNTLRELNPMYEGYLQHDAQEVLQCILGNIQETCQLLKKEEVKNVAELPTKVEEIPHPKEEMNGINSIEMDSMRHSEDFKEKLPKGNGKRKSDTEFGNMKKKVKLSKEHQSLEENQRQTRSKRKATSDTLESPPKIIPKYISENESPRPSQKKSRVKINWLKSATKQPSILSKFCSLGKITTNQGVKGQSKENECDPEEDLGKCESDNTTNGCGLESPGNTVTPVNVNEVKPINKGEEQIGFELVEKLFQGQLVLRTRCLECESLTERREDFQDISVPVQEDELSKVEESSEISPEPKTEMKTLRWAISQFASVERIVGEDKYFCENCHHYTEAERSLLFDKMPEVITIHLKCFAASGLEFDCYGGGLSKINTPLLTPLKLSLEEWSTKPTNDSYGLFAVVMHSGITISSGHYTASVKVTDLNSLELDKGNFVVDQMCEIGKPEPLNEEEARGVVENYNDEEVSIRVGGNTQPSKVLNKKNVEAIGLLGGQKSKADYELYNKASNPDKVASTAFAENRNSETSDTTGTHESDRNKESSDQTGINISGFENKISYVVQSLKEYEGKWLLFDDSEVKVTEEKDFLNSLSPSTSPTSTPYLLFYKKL
# Assay: Inhibitors of USP1/UAF1: Pilot qHTS (AID 504865); further: nearly all actives have a fitted effect of over 35% in size
# Conditions: purified USP1/UAF1, Ub-rhodamine cleavage fluorescence; series mostly up to 114 µM
# Text: Deubiquitinating enzymes (DUBs) are a class of enzymes that can cleave isopeptide bond formed between the C-terminal carboxylate of ubiquitin and a lysine side-chain amino group on the target protein. Among them, ubiquitin specific proteases (USPs) constitute the largest DUB family. Human USPs are emerging as promising targets for pharmacological intervention because of their connection to a number of human diseases, including prostate, colon and breast cancer (1, 2), pediatric acute lymphoblastic leukemia (3), and familial cylindromatosis (4). The advantage of inhibiting USPs lies in the potential specificity of therapeutic intervention that can lead to better efficacy and reduce nonspecific side effects.
# In a collaboration between the University of Delaware and the NIH Chemical Genomics Center, a high-throughput screen assay was developed to screen for USP1/UAF1 inhibitors. This miniaturized assay has a fluorescent read-out and is used to screen the NIH Molecular Libraries Small Molecule Repository (MLSMR) in order to identify a small molecule that inhibits USP1.
# NIH Chemical Genomics Center [NCGC]
# NIH Molecular Libraries Probe Centers Network [MLPCN]
# Assay Submitter (PI): Zhihao Zhuang, University of Delaware
# 1. Priolo, C., et al. (2006) The isopeptidase USP2a protects human prostate cancer from apoptosis. Cancer Res 66, 8625-8632
# 2. Popov, N., et al. (2007) The ubiquitin-specific protease USP28 is required for MYC stability. Nat Cell Biol 9, 765-774
# 3. De Pitta, C., et al. (2005) A leukemia-enriched cDNA microarray platform identifies new transcripts with relevance to the biology of pediatric acute lymphoblastic leukemia. Haematologica 90, 890-898
# 4. Kovalenko, A., et al. (2003) The tumour suppressor CYLD negatively regulates NF-kappaB signalling by deubiquitination. Nature 424, 801-805
# 3 microliters of reagents (buffer in columns 3 and 4 as negative control and 1nM USP1/UAF1 complex in columns 1, 2, and 5-48) are dispensed into Greiner black solid bottom 1536-well assay plates. Compounds are then transferred via Kalypsys pin tool equipped with 1536-pin array (10nl slotted pins, V&P Scientific, San Diego, CA). Following an incubation step of 15 min at room temperature, 1ul of Ub-Rho substrate (150nM final concentration) is added to initiate the reaction. The plates are immediately centrifuged at 1000 rpm for 15 seconds, and subsequently transferred to a ViewLux high-throughput CCD imager (PerkinElmer) wherein kinetic measurements of fluorescence are acquired using 480 nm excitation/540 nm emission filter set (6 reads every 60 seconds, see Table 1). All reagents are diluted in an assay buffer consisting of 50mM HEPES (pH 7.8), 0.5mM EDTA, 0.1 mg/ml BSA, 1mM TCEP, and 0.01% Tween-20.
# Potency means the concentration at half of the fitted maximal effect.
row,SMILES,Potency
1,CC1O[C@@H](OC2CC(O)[C@@]3(CO)C4C(O)C[C@@]5(C)C(C6=CC(=O)OC6)CC[C@]5(O)C4CC[C@]3(O)C2)C(O)C(O)C1O (stereo not given in full),inactive
2,COc1ccc(C(=O)OC2C[C@H]3CC[C@@H](C2)N3C)cc1OC (stereo not given in full),inactive
3,C=CCc1ccc2c(c1)OCO2,inactive
4,CN1[C@H]2CC(=O)C[C@@H]1[C@@H](O)C2,inactive
5,CC1(C)C(O)CC(O)[C@]2(C)C1CC(=O)[C@]1(C)C2CC[C@@]2(C)C(c3ccoc3)OC(=O)C3OC321 (stereo not given in full),inactive
6,CC1CC[C@@]2(NC1)O[C@@H]1C[C@H]3C4CC=C5C[C@@H](O)CC[C@]5(C)C4CC[C@]3(C)[C@H]1[C@@H]2C (stereo not given in full),inactive
7,C[N+]1([O-])[C@@H]2CC[C@H]1CC(OC(=O)[C@@H](CO)c1ccccc1)C2 (stereo not given in full),inactive
8,CC(C)N(CC[C@@](C(N)=O)(c1ccccc1)c1ccccn1)C(C)C,inactive
9,C[C@@]12CCC(Cl)C[C@H]1CCC1C2CC[C@]2(C)C(=O)CCC12 (stereo not given in full),inactive
10,CC(=O)C1CCC2C3CCC4CC(O)CCC4(C)C3CC(O)C12C (stereo not given),inactive
11,C[N+]1(C)[C@@H]2CC[C@H]1CC(OC(=O)[C@@H](CO)c1ccccc1)C2 (stereo not given in full),inactive
12,COc1cc(C2c3cc4c(cc3C(O)[C@H]3COC(=O)C23)OCO4)cc(OC)c1OC (stereo not given in full),inactive
13,COP(N)(=O)SC (stereo not given),inactive
14,ClC(Cl)=C(c1ccc(Cl)cc1)c1ccc(Cl)cc1,inactive
15,CNC[C@H](O)c1ccc(O)cc1,inactive
16,C=C1CC[C@H](O)C/C1=C/C=C1\CCC[C@]2(C)[C@H]1CC[C@H]2[C@@H](C)CCCC(C)C,inactive
17,CC1=C2[C@@H]3OC(=O)[C@@H](C)[C@@H]3CC[C@]2(C)C=CC1=O,inactive
18,C=C1[C@@H]2C[C@@]3([C@H]1O)[C@H]1C[C@@H]4[C@@]5(C)CC[C@H](O)[C@]4([C@H]1N(CC)C5)[C@H]3C[C@H]2O,inactive
19,COC1=CC(=O)O[C@@H](/C=C\c2ccccc2)C1,inactive
20,O=C1CC2OCC=C3CN4CC[C@]56c7ccccc7N1[C@H]5[C@H]2C3C[C@H]46 (stereo not given in full),inactive

row,SMILES,Potency
1,C[C@]12CC[C@H](O)C[C@@H]1CC[C@H]1[C@H]2CC[C@]2(C)C(=O)CC[C@@H]12,inactive
2,C[C@@]12CCC(=O)C=C1C=C[C@H]1[C@H]3CC[C@](O)(CCC(=O)O)[C@]3(C)CC[C@@H]12,inactive
3,C/C=C/c1ccc2c(c1)OCO2,inactive
4,CCN1C[C@@]2(COC)CC[C@H](O)[C@@]34[C@@H]2C[C@@H]([C@@H]13)[C@]1(O)C[C@@H](OC)C2C[C@H]4[C@H]1[C@H]2OC(C)=O,inactive
5,CS(=N)(=O)CC[C@@H](N)C(=O)O (stereo not given in full),inactive
6,CNc1ccccc1C(=O)O,inactive
7,Oc1ccc2c3c1OC1C(O)CC[C@]4(O)C(C2)N(CC2CCC2)CC[C@]314 (stereo not given in full),inactive
8,COc1cc(C2c3cc4c(cc3C(OC(C)=O)[C@H]3COC(=O)C23)OCO4)cc(OC)c1OC (stereo not given in full),inactive
9,Cc1nnc2ccc(-c3cccc(C(F)(F)F)c3)nn12,inactive
10,CCCCC/C=C\C/C=C\C/C=C\C/C=C\CCCC(=O)O,50.1 µM (active)
11,C=C[C@H]1CN2CC[C@@H]1C[C@H]2[C@@H](O)c1ccnc2ccccc12,inactive
12,CN1CCc2cc3c(cc2[C@@H]1[C@@H]1OC(=O)c2c1ccc1c2OCO1)OCO3,inactive
13,COc1ccc2c(c1OC)CN1CCc3cc4c(cc3[C@H]1C2)OCO4,inactive
14,Nc1ncn[nH]1,inactive
15,CN1C2CC(OC(=O)C(CO)c3ccccc3)CC1C(O)C2 (stereo not given),inactive
16,COc1cc2c(cc1OC)[C@@H]1C(=O)c3ccc(O)c(CC=C(C)C)c3OC1CO2 (stereo not given in full),inactive
17,CC(=O)N[C@@H]1CCSC1=O,inactive
18,CC[C@@H](CO)NC(=O)[C@H]1C=C2c3cccc4c3c(cn4C)C[C@H]2N(C)C1,35.5 µM (active)
19,CN1CCC2=C[C@H](O)[C@@H]3OC(=O)c4cc5c(cc4[C@H]3[C@H]21)OCO5,inactive
20,CN1C(=O)CCS(=O)(=O)[C@@H]1c1ccc(Cl)cc1,inactive
